Where “and” joins values, the source holds several entries; their conditions need not be identical. Identical values can stand only once. Results filed as inconclusive are left out. Entries that show only a call come without a potency. The source holds several records for some structures; these can differ, active in one and inactive in another. Calls of active or inactive are those of the source. Calls come from the whole dose curve.

22 compounds from PubChem BioAssay (Tox21) can be followed below.
Potency is the fitted concentration of half-maximal effect.

The assay in a line: qHTS assay to identify small molecule agonists of the hypoxia (HIF-1) signaling pathway - cell viability counter screen (AID 1224844). Note: nearly all actives have a fitted effect of over 50% in size. The settings on record: HRE-bla ME-180 viability, CellTiter-Glo luminescence, 17 h; series mostly up to 76.8 µM; activity change, negative = cytotoxicity: at the top concentration. In a few lines: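 Cytotoxicity was measured in parallel with the HRE-driven beta-lactamase readout: after 17 hrs of compound exposure at 37C, HRE-bla ME-180 cells received CellTiter-Glo and luminescence was recorded 30 min later.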
Background: Quantitative high-throughput screening tests each substance at several concentrations.
On to `CCOCCOCCO`, for which the Potency entry was “inactive”.

As for `C/C=C/C(=O)O`, the Potency entry was “inactive”.

For the compound `COC(=O)CCC(=O)OC`, the Potency entry is “inactive”.

With `O=CCc1ccccc1`, the Potency entry was “inactive”.

With `CC(C)OC=O`, the Potency was 58.4 µM (active) and inactive.

In the case of `O=C(O)c1ccccc1Nc1cccc(C(F)(F)F)c1`, the Potency result was “inactive”.

For `CN(C)CCN(Cc1cccs1)c1ccccn1`, the Potency entry is “inactive”.

On to `CCC(C)(O)CCCC(C)C` (configuration not stated), for which the Potency result is “inactive”.

`Cc1cccc([N+](=O)[O-])c1C`: the Potency result was “inactive”.

On to `CC(C)=CCC/C(C)=C\CO`, for which the Potency entry is “inactive”.

`Cc1ncc[nH]1`: the Potency entry was “inactive”.

For the compound `O=CCCCC=O`, the Potency was 21.1 µM (active) and 19.5 µM (active).

For `CCCc1c(OCCCCc2nn[nH]n2)ccc(C(C)=O)c1O`, the Potency entry was “inactive”.

Turning to `C[Si](C)(C)O[Si](C)(C)C`, the Potency entry was “inactive”.

Regarding `C=C(C)C1CC=C(C)CC1` (configuration not stated), the Potency entry is “inactive”.

On to `C#C[C@]1(O)CC[C@H]2[C@@H]3CCC4=Cc5oncc5C[C@]4(C)[C@H]3CC[C@@]21C`, for which the “activity change, negative = cytotoxicity” value is -0.76% [at 35.3 µM] (inactive).

With `Oc1ccc(O)cc1`, the Potency result was “inactive”.

Regarding `CC(=O)C1(C)CC2=C(CCCC2(C)C)CC1C` (configuration not stated), the Potency result is “inactive”.

Take `C=CC(C)(CCC=C(C)C)OC(C)=O` (configuration not stated): the Potency entry is “inactive”.

In the case of `CC(=O)c1ccccn1`, the Potency entry is “inactive”.

Turning to `O=S(=O)(O)c1ccc(O)cc1`, the Potency result was “inactive”.

With `CC(=O)CC/C=C(\C)CCC=C(C)C`, the Potency entry is “inactive”.
